In general, inhibition refers to the relative decrease from the control value, in per cent.

The source of these data is PubChem BioAssay.

A short description of assay [1]: Wnt pathway potentiators raising nuclear beta-catenin – imaging, WNT3A-conditioned medium, mouse C2C12, NPC library, primary screen (AID 1117326; in the data active means nuclear beta-catenin stimulation mostly above about 4.2%, no sharp cut-off; inactive means mostly below about 10%). Particulars: stronger effect = higher value.
Assay [2] in a line: stimulators of insulin release from INS-1E, primary screen, cell-based, 5 mM glucose, NPC library (AID 1117329;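 active means compound raises insulin release from rat beta cells at 5 mM glucose, no numeric limit stated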). As to conditions: rat INS-1E insulin secretion, at 10 µM, stronger effect = higher value.
A short description of assay [3]: growth inhibition of GSK3B-pretreated HCT116 cells – cell-based, CellTiter-Glo, 0.2 to 20 µM (AID 1117336;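 active means compounds lowering colon cancer cell viability after pretreatment blocking the GSK3B kinase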). Particulars: HCT116 viability after GSK3B inhibitor, at 20 µM, stronger effect = higher value. Background: Cellular ATP, detected with luciferase, serves as a proxy for viable cell number.
Assay [4] can be described thus: inhibition of endothelial tube formation, primary screen, imaging, VEGF stimulated, CD31 staining, tube area, NPC library (AID 1117340;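 active means compound that reduces growth-factor-driven endothelial tube area in a mixed cell culture, no cutoff stated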). Particulars: VEGF-stimulated ADSC/ECFC co-culture, at 10 µM, stronger effect = higher value.
Assay [5] in a line: GLP1 release stimulators, primary, NCI-H716, NPC library (AID 1117341;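 active means compound raises GLP1 secretion from the human gut endocrine cells, with no numeric limit stated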). As to conditions: NCI-H716 cells, at 10 µM, stronger effect = higher value.
A short description of assay [6]: HCT116 colon cancer cell growth inhibition, primary screen, CellTiter-Glo luminescence, NPC library (AID 1117342;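 active means compounds that lower survival of HCT116 colon cancer cells in the luminescence readout, no numeric limit stated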). As to conditions: at 20 µM (top of the series).
A short description of assay [7]: reduced SW480 viability measured with CellTiter-Glo, NPC library, primary (AID 1117343;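 active means compounds that lower viability of the colon cancer cells in the luminescence readout, with no numeric limit stated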). As to conditions: CellTiter-Glo luminescence; at 20 µM (top of the series).
Assay [8] is described as follows: NPC library primary testing for decreased DLD-1 cell viability via CellTiter-Glo (AID 1117346;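 active means compounds that lower survival of DLD-1 colon cancer cells in the luminescence readout, no cutoff given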). As to conditions: DLD-1 viability, CellTiter-Glo luminescence; at 20 µM (top of the series).
For assay [9], the target named is 6-phosphogluconate dehydrogenase, decarboxylating (Homo sapiens) (UniProt P52209). Briefly: inhibition of human phosphogluconate dehydrogenase – biochemical, recombinant enzyme, NADPH absorbance, primary screen (AID 1159550;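 active means at least 20% inhibition of 6-phosphogluconate dehydrogenase activity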). As to conditions: recombinant 6PGD, NADPH absorbance 341 nm; at 10 µM; stronger effect = higher value.
Assay [10] in a line: EMT-state selective cytotoxicity in co-culture – imaging, PC-3E GFP, TEM4-18 mCherry, primary screen (AID 1345086;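 active means compounds killing one labelled cell type while sparing the other, by normalised counts and ratio limits, not self-fluorescent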;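 on all read-outs here: cells exposed to compound for 72 h before imaging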;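 on red/green cell ratio (normalised): normalised mesenchymal count divided by normalised epithelial count so high means epithelial killing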). Particulars: PC-3E GFP / TEM4-18 mCherry co-culture, imaging cell counts, at 1 µM; for red/green cell ratio (normalised): actives lie on both sides, counts scaled to control wells, 1 = unselective.
Assay [11] in a line: MELAS cybrid and Rieske KO viability enhancers – cell-based, MELAS cybrids, Rieske KO mouse fibroblasts, CellTiter-Glo, primary screen (AID 1508586;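 active means mean z-score across replicates of 1.96 or higher in either the MELAS or the Rieske mutant cell line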;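 further: z relative to plate mean and SD of compound and empty wells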). As to conditions: low glucose.
For assay [12], the target named is NAD(+) hydrolase SARM1 (Homo sapiens) (UniProt Q6SZW1). Briefly: blocking NAD cleavage by SARM1 SAM-TIR – cell lysate, NAD-Glo luminescence (AID 1508614;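 active means compound whose remaining NAD level is above about 45 nM, limit read from the data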). As to conditions: SAM-TIR HEK293T lysate NADase, at 1 µM, stronger effect = higher value.
Assay [13] has as its system F380Y. Description: BK channel mutant inhibitors and activators – cell-based, U2OS BacMam, thallium flux, beta subunits, selectivity assay, profiling panel (AID 1259406).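 Further: initial slope of Thallos dye fluorescence rise after thallium is added; log ratio against the mean of 0.3% DMSO vehicle wells on the same plate.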 Particulars: U2OS BacMam BK variants, at 30 µM.
The test system of assay [14] is F380Y/beta1. Described as above. Particulars: U2OS BacMam BK variants, at 30 µM.
In assay [15] the test system is F380Y/beta2Delta. The assay is described as above. As to conditions: U2OS BacMam BK variants, at 30 µM.
The subject of assay [16] is F380Y/beta4. Described as above. As to conditions: U2OS BacMam BK variants, at 30 µM.
Assay [17] deals with Calcium-activated potassium channel subunit alpha-1 (Homo sapiens) + Leucine-rich repeat-containing protein 26 (Homo sapiens) (UniProt Q12791+Q2I0M4). The description is as above. Particulars: U2OS BacMam BK variants, F380Y/Slo1WT/gamma1, at 30 µM.
The subject of assay [18] is R275C. The description is as above. As to conditions: U2OS BacMam BK variants, at 30 µM.
Assay [19] in a line: viability loss with induced miR-34 in A549 – imaging, A549 dox-inducible miR-34, nuclei and caspase counts, primary screen (AID 1347080;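 active means compounds whose cell count with miR-34 switched on is under 0.7 times the count with it off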). As to conditions: A549 miR-34 inducible, Hoechst nuclei count, 48 h.
[20] abbreviates: measured here: epithelial PC-3E GFP cell survival.
Setting [21] is: measured here: mesenchymal TEM4-18 mCherry cell survival.
Setting [22] is: MELAS cybrid survival, CellTiter-Glo 48 h, stronger effect = higher value.
[23] abbreviates: Rieske KO mouse fibroblast survival, CellTiter-Glo 72 h.
Where [24] appears, read: measured here: relative caspase fold change +Dox/-Dox.

Where “and” joins values, the source holds several entries; their conditions need not be identical. Identical values can stand only once. Calls of active or inactive are those of the source.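 How the source made its calls, unless noted: active means thallium flux through the channel raised or lowered by more than 3 SD from vehicle-only wells, actives on both sides; inactive means the rest.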

Sequence of Calcium-activated potassium channel subunit alpha-1 (Homo sapiens) + Leucine-rich repeat-containing protein 26 (Homo sapiens) (Q2I0M4 whole entry, looked up, one chain of several): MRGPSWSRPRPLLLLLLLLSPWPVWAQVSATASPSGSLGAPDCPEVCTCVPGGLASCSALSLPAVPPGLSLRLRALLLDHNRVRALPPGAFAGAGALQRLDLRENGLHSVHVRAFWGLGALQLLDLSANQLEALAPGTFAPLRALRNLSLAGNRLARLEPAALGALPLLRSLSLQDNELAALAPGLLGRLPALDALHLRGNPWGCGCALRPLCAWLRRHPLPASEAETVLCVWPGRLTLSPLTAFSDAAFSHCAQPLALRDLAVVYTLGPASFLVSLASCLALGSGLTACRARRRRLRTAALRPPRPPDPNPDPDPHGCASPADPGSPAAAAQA
Sequence of NAD(+) hydrolase SARM1 (Homo sapiens) (Q6SZW1 whole entry, looked up): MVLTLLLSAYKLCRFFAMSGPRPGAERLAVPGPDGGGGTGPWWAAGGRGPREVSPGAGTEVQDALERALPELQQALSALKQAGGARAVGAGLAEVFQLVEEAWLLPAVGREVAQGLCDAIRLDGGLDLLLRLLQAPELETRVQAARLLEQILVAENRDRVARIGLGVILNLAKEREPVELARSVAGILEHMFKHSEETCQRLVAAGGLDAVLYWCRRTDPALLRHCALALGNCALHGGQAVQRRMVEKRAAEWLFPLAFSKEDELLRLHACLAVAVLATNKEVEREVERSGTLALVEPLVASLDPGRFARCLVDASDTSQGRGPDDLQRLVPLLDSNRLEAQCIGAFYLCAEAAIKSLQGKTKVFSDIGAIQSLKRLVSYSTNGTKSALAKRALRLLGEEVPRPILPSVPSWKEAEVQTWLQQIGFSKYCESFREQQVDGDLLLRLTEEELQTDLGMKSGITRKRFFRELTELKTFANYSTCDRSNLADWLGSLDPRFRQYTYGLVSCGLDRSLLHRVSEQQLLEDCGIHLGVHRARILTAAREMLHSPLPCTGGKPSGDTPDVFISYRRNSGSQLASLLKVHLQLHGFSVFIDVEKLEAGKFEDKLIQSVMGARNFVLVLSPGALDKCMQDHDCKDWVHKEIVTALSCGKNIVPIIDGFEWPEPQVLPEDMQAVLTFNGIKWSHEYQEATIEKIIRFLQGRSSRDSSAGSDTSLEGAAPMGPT
Sequence of 6-phosphogluconate dehydrogenase, decarboxylating (Homo sapiens) (P52209 whole entry, looked up): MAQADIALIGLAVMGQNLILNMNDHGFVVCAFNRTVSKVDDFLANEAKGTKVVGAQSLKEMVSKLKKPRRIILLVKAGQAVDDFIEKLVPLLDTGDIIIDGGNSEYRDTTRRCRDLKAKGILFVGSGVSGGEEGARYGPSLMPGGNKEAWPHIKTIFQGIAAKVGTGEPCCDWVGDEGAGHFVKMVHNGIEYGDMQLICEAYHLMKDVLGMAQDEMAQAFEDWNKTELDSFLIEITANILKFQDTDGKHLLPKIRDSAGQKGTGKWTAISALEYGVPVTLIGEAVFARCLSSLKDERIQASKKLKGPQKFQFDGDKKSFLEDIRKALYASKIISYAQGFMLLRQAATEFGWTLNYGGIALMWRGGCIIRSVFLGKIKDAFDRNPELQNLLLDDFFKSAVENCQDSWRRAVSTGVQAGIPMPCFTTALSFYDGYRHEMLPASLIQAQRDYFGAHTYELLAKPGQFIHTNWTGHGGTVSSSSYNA

`CN(C)C(=O)Oc1ccc[n+](C)c1`: the nuclear beta-catenin stimulation in assay [1] (at 10 µM) was 0.1% (inactive); in assay [1] (stimulation, at 2 µM), 10.5%. Also, the insulin secretion stimulation in [2] is 0.95% (inactive). Moreover, in [3], the viability decrease is 10.7% (inactive). In addition, the tube area decrease in assay [4] was -21.1% (inactive). Besides, in [5], the GLP1 secretion stimulation is -3.2% (inactive). Moreover, the inhibition of viability in assay [6] was -1% (inactive). Moreover, the results for the viability decrease (inhibition) in assay [7] and in assay [8] were -8.3% (inactive) and -12.1% (inactive), respectively. In addition, the inhibition in [9] is -7.31% (inactive). In addition, the red/green cell ratio (normalised) in [10] was 1.32 (inactive). Further, the values for the normalised cell number in assay [10] (setting [20]) and in [10] (setting [21]) were 1.15 and 1.53, respectively. The z-score in [11] (setting [22]) was 0.178 (inactive) and 0.175 (inactive); in [11] (setting [23]), 0.0482 and -0.383. Also, the remaining NAD in assay [12] was 10 nM (inactive). Further, the log fold change Tl+ flux in assay [13] was -0.00126 (inactive); in assay [14], 0.0465 (inactive); in [15], -0.0385 (inactive); in assay [16], -0.0469 (inactive); in assay [17], 0.0382 (inactive); in [18] it was -0.0114 (inactive).
With `CN(C)CCC[C@@]1(c2ccc(F)cc2)OCc2cc(C#N)ccc21`, the nuclear beta-catenin stimulation was 2.2% (inactive) in [1] (at 10 µM) and -0.7% in [1] (stimulation, at 2 µM). Moreover, the insulin secretion stimulation in [2] is 31.7% (active). In assay [3], the viability decrease was 4.6% (inactive). For the same molecule, in assay [4], the tube area decrease was 3.6% (inactive). In addition, the GLP1 secretion stimulation in assay [5] is 10.5% (inactive). Moreover, in assay [6], the inhibition of viability was -13.4% (inactive). The values for the viability decrease (inhibition) in assay [7] and in assay [8] were 66.3% (active) and 24.4% (inactive), respectively. Besides, in assay [9], the inhibition was 8.36% (inactive). The red/green cell ratio (normalised) in assay [10] was 0.99 (inactive). Moreover, the normalised cell number in [10] (setting [20]) amounted to 1.13; in assay [10] (setting [21]), 1.12. The fold change in [19] (stronger effect = lower value, cell number ratio, induced over uninduced) is 1.02 (inactive) and 0.891 (inactive); in assay [19] (setting [24]), 2.21 and 1.15. For the same molecule, the cell count in assay [19] (measured here: total cells with miR-34 induction, stronger effect = lower value) was 9600 and 9400; in assay [19] (measured here: total cells without miR-34 induction) it was 9420 and 10600. Further, the z-score in [11] (setting [22]) is -0.471 (inactive) and -0.676 (inactive); in [11] (setting [23]) it was -0.0102 and -1.12. Further, the remaining NAD in assay [12] was 10 nM (inactive). Besides, the log fold change Tl+ flux in assay [13] was 0.0406 (inactive); in [14], -0.0013 (inactive); in [15], 0.0188 (inactive); in [16], 0.042 (inactive); in assay [17], -0.0413 (inactive); in assay [18], -0.0846 (inactive).
Regarding `CCOC(=O)[C@H](CCc1ccccc1)N[C@@H](C)C(=O)N1Cc2ccccc2C[C@H]1C(=O)O`, the nuclear beta-catenin stimulation in assay [1] (at 10 µM) was 2.5% (inactive); in assay [1] (stimulation, at 2 µM) it was 0.3%. Besides, the insulin secretion stimulation in assay [2] is 0.7% (inactive). In addition, the viability decrease in assay [3] was -30.1% (inactive). The tube area decrease in [4] is -10% (inactive). Besides, the GLP1 secretion stimulation in [5] was 2.9% (inactive). Also, the inhibition of viability in assay [6] is 3.6% (inactive). For the same molecule, the viability decrease (inhibition) in assay [7] is 28.5% (inactive); in assay [8], 6% (inactive). Moreover, the inhibition in assay [9] was -10.1% (inactive). Further, in [10], the red/green cell ratio (normalised) was 0.95 (inactive). Moreover, the normalised cell number is 1.17 in assay [10] (setting [20]) and 1.12 in assay [10] (setting [21]). Besides, the fold change in assay [19] (setting [24]) was 1.45 and 1.07 and 4.39. In addition, the z-score in assay [11] (setting [22]) was 0.64 (inactive) and 0.208 (inactive); in assay [11] (setting [23]), -0.486 and -0.81. In [12], the remaining NAD is 10 nM (inactive). Also, the log fold change Tl+ flux was 0.032 (inactive) in assay [13]; -0.0839 (inactive) in [14]; 0.0255 (inactive) in assay [15]; -0.00668 (inactive) in [16]; 0.0143 (inactive) in assay [17]; -0.00535 (inactive) in [18].
As for `Cc1nc2ccccn2c(=O)c1CCN1CCC(C(=O)c2ccc(F)cc2)CC1`, the nuclear beta-catenin stimulation in [1] (at 10 µM) was -0.7% (inactive); in [1] (stimulation, at 2 µM), -2.4%. Also, the insulin secretion stimulation in assay [2] was 3.35% (inactive). Further, the viability decrease in assay [3] is 24.3% (inactive). The tube area decrease in assay [4] is 6% (inactive). Also, the GLP1 secretion stimulation in assay [5] was 10.6% (inactive). Also, the inhibition of viability in assay [6] is 67.9% (active). The viability decrease (inhibition) in assay [7] was 30.7% (inactive); in [8] it was 11.5% (inactive). Also, the inhibition in assay [9] is 0.157% (inactive). In addition, the red/green cell ratio (normalised) in assay [10] was 1.29 (inactive). The normalised cell number came out at 0.87 in assay [10] (setting [20]) and 1.12 in assay [10] (setting [21]). Also, the z-score in assay [11] (setting [22]) is -0.0109 (inactive); in assay [11] (setting [23]) it was -0.116. In assay [12], the remaining NAD is 10 nM (inactive). Also, the log fold change Tl+ flux in assay [13] was 0.00566 (inactive); in assay [14], 0.0396 (inactive); in [15], -0.00369 (inactive); in assay [16], 0.0319 (inactive); in [17], -0.0679 (inactive); in [18], -0.025 (inactive).
`O=C(CCCN1CC=C(n2c(=O)[nH]c3ccccc32)CC1)c1ccc(F)cc1`: the nuclear beta-catenin stimulation in [1] (at 10 µM) was 1% (inactive); in [1] (stimulation, at 2 µM), 0.3%. For the same molecule, the insulin secretion stimulation in assay [2] was 2.7% (inactive). For the same molecule, in assay [3], the viability decrease is -5.9% (inactive). Further, the tube area decrease in assay [4] was 16.2% (inactive). Moreover, the GLP1 secretion stimulation in assay [5] was -0.5% (inactive). The inhibition of viability in [6] is 28.5% (inactive). The viability decrease (inhibition) in assay [7] is 10.4% (inactive); in [8], 3.7% (inactive). Moreover, in [9], the inhibition was 12.8% (inactive). In addition, the red/green cell ratio (normalised) in assay [10] is 0.96 (inactive). Also, the normalised cell number worked out at 0.94 in [10] (setting [20]) and 0.9 in assay [10] (setting [21]). Further, the z-score is -0.163 (inactive) and 0.567 (inactive) in assay [11] (setting [22]); -0.119 and 0.175 in assay [11] (setting [23]). In addition, the remaining NAD in [12] is 10 nM (inactive). Further, the log fold change Tl+ flux in [13] is 0.0359 (inactive); in [14], -0.0432 (inactive); in assay [15] it was 0.058 (inactive); in assay [16], 0.0551 (inactive); in assay [17], -0.0307 (inactive); in [18], 0.0212 (inactive).
As to `CCN(CC)CCOC(=O)c1ccc(N)cc1`, the nuclear beta-catenin stimulation in assay [1] (at 10 µM) is 0.6% (inactive); in assay [1] (stimulation, at 2 µM), -0.3%. Further, the insulin secretion stimulation in assay [2] was 0.1% (inactive). The viability decrease in assay [3] is 2.8% (inactive). Also, the tube area decrease in [4] was 7% (inactive). Besides, the GLP1 secretion stimulation in assay [5] is -0.7% (inactive). The inhibition of viability in assay [6] is 4.2% (inactive). In addition, the results for the viability decrease (inhibition) in assay [7] and in [8] were 56.5% (active) and 1.05% (inactive), respectively. For the same molecule, the inhibition in [9] was 2.32% (inactive). For the same molecule, the red/green cell ratio (normalised) in assay [10] is 1.08 (inactive). In addition, the normalised cell number in [10] (setting [20]) was 0.95; in assay [10] (setting [21]) it was 1.03. Moreover, the z-score in assay [11] (setting [22]) was -0.214 (inactive) and -0.849 (inactive); in [11] (setting [23]), -0.241 and -0.347. The remaining NAD in assay [12] is 10 nM (inactive). The log fold change Tl+ flux in [13] was -0.0653 (inactive); in assay [14] it was -0.0732 (inactive); in assay [15], 0.0223 (inactive); in [16], 0.0148 (inactive); in assay [17], 0.0123 (inactive); in assay [18] it was -0.00878 (inactive).
